# Source: PubChem BioAssay (NCATS)
# Where “and” joins values, the source holds several entries; their conditions need not be identical. Equal values may be shown once. Inconclusive results are not listed. Entries that show only a call come without a potency. Where a structure was tested more than once in an assay, its records may differ in their call. Calls of active or inactive are those of the source. Unless noted, the call rests on the fitted dose curve; in most records, active means well fitted curve in the direction sought with a large enough effect; inconclusive means small, poorly fitted or top-dose-only effect, or another doubt; inactive means no such curve, though single readings can be large; an effect the other way counts as inactive or inconclusive.
# What was measured:
# CAOV3 = assay: Primary qHTS to identify gynecologic anti-cancer compounds using libraries of approved drugs and bioactive compounds (AID 1345084); conditions: Gynecologic cancer cell panel viability, ATPlite luminescence, 48 h; series mostly up to 57.5 µM; further: nearly all actives have a fitted effect of over 55% in size; further: potency means the concentration at half of the fitted maximal effect
# In short: (§1)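 Luminescence from the ATPlite ATP-monitoring reagent indicates viable cell number; lower signal means cytotoxicity. Cells received compound 16 h after seeding and were exposed for 48 h across five concentrations.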
# CASKI = assay: as above; conditions: Gynecologic cancer cell panel viability, ATPlite luminescence, 48 h; series mostly up to 57.5 µM
# In short: as §1
# Es-2 = assay: as above; conditions: Gynecologic cancer cell panel viability, ATPlite luminescence, 48 h; series mostly up to 57.5 µM
# In short: as §1
# HeLa = assay: as above; conditions: Gynecologic cancer cell panel viability, ATPlite luminescence, 48 h; series mostly up to 57.5 µM
# In short: as §1
# Hek293T = assay: as above; conditions: Gynecologic cancer cell panel viability, ATPlite luminescence, 48 h, control line for the selectivity index; series mostly up to 57.5 µM
# In short: as §1
# OV90 = assay: as above; conditions: Gynecologic cancer cell panel viability, ATPlite luminescence, 48 h; series mostly up to 57.5 µM
# In short: as §1
# PA-1 = assay: as above; conditions: Gynecologic cancer cell panel viability, ATPlite luminescence, 48 h; series mostly up to 57.5 µM
# In short: as §1
# SKOV3 = assay: as above; conditions: Gynecologic cancer cell panel viability, ATPlite luminescence, 48 h; series mostly up to 57.5 µM
# In short: as §1
# Tov-21-G = assay: as above; conditions: Gynecologic cancer cell panel viability, ATPlite luminescence, 48 h; series mostly up to 57.5 µM
# In short: as §1
# Tov112D = assay: as above; conditions: Gynecologic cancer cell panel viability, ATPlite luminescence, 48 h; series mostly up to 57.5 µM
# In short: as §1
# [1] = Drug repurposing screens with cells derived from glioblastoma tumor samples (AID 1345199); conditions: GBM patient neurospheres viability, ATP luminescence, 48 h; further: nearly all actives have a fitted effect of over 40% in size; further: potency means the concentration at half of the fitted maximal effect
# In short: (§2)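 Four patient lines of CD133+ GBM neurospheres were screened at several concentrations; hits were retested in those lines plus three slower-growing GBM lines, using 48-hour treatment and ATP-based viability.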
# astro = assay: as above; conditions: viability, ATP luminescence, 48 h; series mostly up to 45.9 µM
# In short: as §2
# [2] = target: Nuclear receptor subfamily 1 group I member 2 (Rattus norvegicus) (UniProt Q9R1A7); assay: qHTS assay for small molecule activators of the rat pregnane X receptor (rPXR) signaling pathway (AID 651751; call rule not given here); conditions: rPXR reporter cells, luciferase (One-Glo), 24 h
# Chain of Nuclear receptor subfamily 1 group I member 2 (Rattus norvegicus) (Q9R1A7 whole entry, looked up): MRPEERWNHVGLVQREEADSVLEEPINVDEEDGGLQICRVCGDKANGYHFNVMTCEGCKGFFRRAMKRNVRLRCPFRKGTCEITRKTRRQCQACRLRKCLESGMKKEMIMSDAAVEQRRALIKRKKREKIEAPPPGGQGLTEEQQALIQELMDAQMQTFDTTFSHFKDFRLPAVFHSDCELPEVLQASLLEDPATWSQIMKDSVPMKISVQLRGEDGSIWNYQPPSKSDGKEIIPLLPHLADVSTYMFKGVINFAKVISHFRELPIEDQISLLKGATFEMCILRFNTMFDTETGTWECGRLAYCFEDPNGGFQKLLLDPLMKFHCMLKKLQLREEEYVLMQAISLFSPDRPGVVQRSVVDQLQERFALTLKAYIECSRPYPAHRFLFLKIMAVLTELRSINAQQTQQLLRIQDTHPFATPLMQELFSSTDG
# [3] = qHTS assay for small molecule activators of the human pregnane X receptor (PXR) signaling pathway (AID 720659; call rule not given here)
# JEG-3 = assay: Primary qHTS to identify gynecologic anti-cancer compounds using libraries of approved drugs and bioactive compounds (AID 1345084); conditions: Gynecologic cancer cell panel viability, ATPlite luminescence, 48 h; series mostly up to 57.5 µM; further: nearly all actives have a fitted effect of over 55% in size; further: potency means the concentration at half of the fitted maximal effect
# In short: as §1
# [4] = at 45.9 µM (top of the series), tumour line B
# [5] = at 45.9 µM (top of the series), tumour line D
# [6] = at 46 µM (top of the series), tumour line A
Compound,Potency (CAOV3),Potency (CASKI),Potency (Es-2),Potency (HeLa),Potency (Hek293T),Potency (OV90),Potency (PA-1),Potency (SKOV3),Potency (Tov-21-G),Potency (Tov112D),"activity, negative = cell killing [1, 4]","activity, negative = cell killing [1, 5]",Potency (astro),max response [2],outcome [3],Potency ([1]; tumour line A),"activity, negative = cell killing [1, 6]",Potency (JEG-3)
C[C@]12C/C(=C/O)C(=O)C[C@@H]1CC[C@@H]1[C@@H]2CC[C@@]2(C)[C@H]1CC[C@]2(C)O,inactive,inactive,inactive,inactive,inactive,inactive,inactive,inactive,inactive,inactive,-10.4% (inactive),-15.9% (inactive),inactive,-5.34% (inactive) and -0.621% (inactive),inactive,–,–,–
CC(C)(N)Cc1ccc(Cl)cc1,inactive,inactive,inactive,inactive,inactive,inactive,inactive,inactive,inactive,inactive,-10.8% (inactive),-8.85% (inactive),–,–,–,–,–,–
Clc1cccc(N2CCNCC2)c1,inactive,inactive,inactive,inactive,inactive,inactive,inactive,inactive,inactive,inactive,-20% (inactive),–,inactive,–,–,35.5 µM (active),–,–
NCC(O)c1ccc(O)cc1 (configuration not stated),inactive,inactive,inactive,inactive,inactive,inactive,inactive,inactive,inactive,inactive,-12.4% (inactive),-9.81% (inactive),inactive,2.53% (inactive),inactive,–,–,–
Oc1ccccc1-c1ccccc1,inactive,inactive,inactive,inactive,inactive,inactive,inactive,inactive,inactive,inactive,-14.5% (inactive),-15.4% (inactive),inactive,-0.588% (inactive) [middle of 4 runs],–,–,-19.2% (inactive),–
O=C1CC[C@@]2(O)[C@H]3Cc4ccc(O)c5c4[C@@]2(CCN3CC2CC2)[C@H]1O5,inactive,inactive,inactive,inactive,inactive,inactive,inactive,inactive,inactive,inactive,1.04% (inactive),-3.21% (inactive),inactive,–,–,–,–,–
CC(C)=CC1C(C(=O)OCc2cccc(Oc3ccccc3)c2)C1(C)C (configuration not stated),inactive,inactive,inactive,inactive,inactive,inactive,inactive,inactive,inactive,inactive,-17.7% (inactive),-26.5% (inactive),–,–,–,12.6 µM (active),–,–
C#CCN(C)[C@H](C)Cc1ccccc1,inactive,inactive,inactive,inactive,inactive,inactive,inactive,–,inactive,inactive,-10.5% (inactive),-14.3% (inactive),–,–,–,–,-47.6% (inactive),inactive
CCN(C(C)=O)c1cccc(-c2ccnc3c(C#N)cnn23)c1,inactive,inactive,inactive,inactive,inactive,inactive,inactive,inactive,inactive,inactive,-13.5% (inactive),-2.81% (inactive),–,–,–,–,–,–
CCC1(C2=NCCN2)Cc2ccccc2O1 (configuration not stated),inactive,inactive,inactive,inactive,inactive,inactive,inactive,inactive,inactive,inactive,-22.3% (inactive),-18% (inactive),–,–,–,7.08 µM (active),–,–
Cc1ccc(-c2nc3ccc(C)cn3c2CC(=O)N(C)C)cc1,inactive,inactive,inactive,inactive,inactive,inactive,inactive,inactive,inactive,inactive,-10.9% (inactive),2.33% (inactive),inactive,–,–,–,-24.8% (inactive),–
COC[C@@H](NC(C)=O)C(=O)NCc1ccccc1,inactive,inactive,inactive,inactive,inactive,inactive,inactive,inactive,inactive,inactive,–,–,–,–,–,–,–,–
C[C@]12CCC(=O)C(O)=C1CC[C@@H]1[C@@H]2CC[C@]2(C)C(=O)CC[C@@H]12,inactive,inactive,inactive,inactive,inactive,inactive,inactive,inactive,inactive,inactive,–,–,inactive,2.3% (inactive),–,–,–,inactive
Oc1cc(Cl)ccc1Oc1ccc(Cl)cc1Cl,inactive,39.8 µM (active) and inactive,inactive,44.7 µM (active) and inactive,inactive,inactive,inactive,35.5 µM (active) and inactive,inactive,inactive,–,–,–,-4.24% (inactive),inactive,–,-27.9% (inactive),inactive
Cc1cccc(C)c1NC1=NCCCS1,inactive,inactive,inactive,inactive,inactive,inactive,inactive,inactive,inactive,inactive,-12.3% (inactive),–,–,–,–,17.8 µM (active),–,–
CC(C)NCC(O)c1ccccc1Cl (configuration not stated),inactive,inactive,inactive,inactive,inactive,inactive,inactive,inactive,inactive,inactive,-16.7% (inactive),-18.1% (inactive),inactive,–,–,–,–,–
CN(C)CCc1ccc(O)cc1,inactive,inactive,inactive,inactive,inactive,–,inactive,inactive,inactive,inactive,-0.64% (inactive),-12.6% (inactive),–,–,–,–,–,inactive
